Experimental data reported in PMC12820563, “FoxP3 forms a head-to-head dimer in vivo and stabilizes its multimerization on adjacent microsatellites”.
Over roughly 16,000 sequences, “rpm ratio (pull-down/input)” has its median near 0.94; the highest 2% begin near 1.7. Many of the other results were omitted from the sample, so the highest values are more common in it than they were.

These sequences were tested against T1, MBP-FoxP1dN (Mus musculus, UniProt P58462 326-579) (assay: PD-seq (MBP pull-down with sequencing); 20 mM Tris-HCl pH 7.5, 100 mM NaCl, 1.5 mM MgCl2, 0.4 uM protein, 0.1 uM dsDNA library, 30 min, room temperature, amylose pull-down; high values mean tight binding). Conditions: protein: recombinant; tags: His6-MBP; chain copies: 2; dsDNA, one strand shown.
T1 sequence: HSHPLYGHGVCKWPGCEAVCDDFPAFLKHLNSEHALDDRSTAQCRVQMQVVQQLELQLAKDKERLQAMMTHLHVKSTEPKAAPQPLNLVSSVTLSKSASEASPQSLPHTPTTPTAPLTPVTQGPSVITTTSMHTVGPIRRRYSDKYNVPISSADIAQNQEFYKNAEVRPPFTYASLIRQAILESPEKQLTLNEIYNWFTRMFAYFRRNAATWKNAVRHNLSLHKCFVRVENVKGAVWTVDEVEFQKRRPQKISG
In short: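 A fragment of mouse FoxP3 or FoxP1 without its N-terminus, carrying a His6-MBP tag and produced in E. coli, was combined at 0.4 µM with a 0.1 µM degenerate double-stranded DNA library filled in with Klenow. The mixture sat for 30 min at room temperature in Tris pH 7.5 buffer containing NaCl and MgCl2. Protein–DNA complexes were captured on amylose resin, washed three times, and the DNA was freed with proteinase K, barcoded by PCR and sequenced on Illumina. Binding is expressed as reads-per-million enrichment of pull-down over input, with replicates pooled.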
In the case of “GATGATTGTTCTCCCAGCTGATGAATTTGCCGGATCGAGTAAACAAATTTTCCTAATCTTTCTGTTCAAGCGCCATCTAC”, the binding signal is reported as 0.839 RPM ratio (pull-down/input).
In the case of “GATGATTGTTCTCCCAGCTGATGAATTGTTATTGTCGAGTAAACAAATTTTCCTAATCTTTCTGTTCAAGCGCCATCTAC”, the binding signal is reported as 3.45 RPM ratio (pull-down/input).
For “GATGATTGTTCTCCCAGCTGATGAATTTGTATTCTCGAGTAAACAAATTTTCCTAATCTTTCTGTTCAAGCGCCATCTAC”, the binding signal was 1.44 RPM ratio (pull-down/input).
With “GATGATTGTTCTCCCAGCTGATGAATTCTCCTATTCGAGTAAACAAATTTTCCTAATCTTTCTGTTCAAGCGCCATCTAC” the binding signal was 0.943 RPM ratio (pull-down/input).
With “GATGATTGTTCTCCCAGCTGATGAATTCTTCCAATCGAGTAAACAAATTTTCCTAATCTTTCTGTTCAAGCGCCATCTAC” the binding signal was 0.955 RPM ratio (pull-down/input).
For “GATGATTGTTCTCCCAGCTGATGAATTTAGATGCTCGAGTAAACAAATTTTCCTAATCTTTCTGTTCAAGCGCCATCTAC”, the binding signal was 1.78 RPM ratio (pull-down/input).
“GATGATTGTTCTCCCAGCTGATGAATTCAACGCGTCGAGTAAACAAATTTTCCTAATCTTTCTGTTCAAGCGCCATCTAC” was tested, and the binding signal was 0.959 RPM ratio (pull-down/input).
In the case of “GATGATTGTTCTCCCAGCTGATGAATTAAGTTGATCGAGTAAACAAATTTTCCTAATCTTTCTGTTCAAGCGCCATCTAC”, the binding signal is reported as 1.17 RPM ratio (pull-down/input).
In the case of “GATGATTGTTCTCCCAGCTGATGAATTAAATCACTCGAGTAAACAAATTTTCCTAATCTTTCTGTTCAAGCGCCATCTAC”, the binding signal is reported as 1.09 RPM ratio (pull-down/input).
With “GATGATTGTTCTCCCAGCTGATGAATTACAATTATCGAGTAAACAAATTTTCCTAATCTTTCTGTTCAAGCGCCATCTAC” the binding signal was 1.51 RPM ratio (pull-down/input).
In the case of “GATGATTGTTCTCCCAGCTGATGAATTTCTCTAGTCGAGTAAACAAATTTTCCTAATCTTTCTGTTCAAGCGCCATCTAC”, the binding signal is reported as 0.844 RPM ratio (pull-down/input).
“GATGATTGTTCTCCCAGCTGATGAATTTAGTAAATCGAGTAAACAAATTTTCCTAATCTTTCTGTTCAAGCGCCATCTAC” was tested, and the binding signal was 1.58 RPM ratio (pull-down/input).
In the case of “GATGATTGTTCTCCCAGCTGATGAATTTCCTGACTCGAGTAAACAAATTTTCCTAATCTTTCTGTTCAAGCGCCATCTAC”, the binding signal is reported as 0.753 RPM ratio (pull-down/input).
With “GATGATTGTTCTCCCAGCTGATGAATTGTGTTGGTCGAGTAAACAAATTTTCCTAATCTTTCTGTTCAAGCGCCATCTAC” the binding signal was 1.92 RPM ratio (pull-down/input).
For “GATGATTGTTCTCCCAGCTGATGAATTTTTTTCATCGAGTAAACAAATTTTCCTAATCTTTCTGTTCAAGCGCCATCTAC”, the binding signal was 1.02 RPM ratio (pull-down/input).
With “GATGATTGTTCTCCCAGCTGATGAATTTGTATATTCGAGTAAACAAATTTTCCTAATCTTTCTGTTCAAGCGCCATCTAC” the binding signal was 1.71 RPM ratio (pull-down/input).
“GATGATTGTTCTCCCAGCTGATGAATTGTTTACGTCGAGTAAACAAATTTTCCTAATCTTTCTGTTCAAGCGCCATCTAC” was tested, and the binding signal was 2.79 RPM ratio (pull-down/input).
In the case of “GATGATTGTTCTCCCAGCTGATGAATTAATGTTATCGAGTAAACAAATTTTCCTAATCTTTCTGTTCAAGCGCCATCTAC”, the binding signal is reported as 1.95 RPM ratio (pull-down/input).
In the case of “GATGATTGTTCTCCCAGCTGATGAATTAACGAGTTCGAGTAAACAAATTTTCCTAATCTTTCTGTTCAAGCGCCATCTAC”, the binding signal is reported as 0.92 RPM ratio (pull-down/input).
In the case of “GATGATTGTTCTCCCAGCTGATGAATTCTCATATTCGAGTAAACAAATTTTCCTAATCTTTCTGTTCAAGCGCCATCTAC”, the binding signal is reported as 0.94 RPM ratio (pull-down/input).
“GATGATTGTTCTCCCAGCTGATGAATTTATCTAATCGAGTAAACAAATTTTCCTAATCTTTCTGTTCAAGCGCCATCTAC” was tested, and the binding signal was 1.32 RPM ratio (pull-down/input).
“GATGATTGTTCTCCCAGCTGATGAATTTTGCATCTCGAGTAAACAAATTTTCCTAATCTTTCTGTTCAAGCGCCATCTAC” was tested, and the binding signal was 1.52 RPM ratio (pull-down/input).
With “GATGATTGTTCTCCCAGCTGATGAATTGCCGTAATCGAGTAAACAAATTTTCCTAATCTTTCTGTTCAAGCGCCATCTAC” the binding signal was 1.39 RPM ratio (pull-down/input).
For “GATGATTGTTCTCCCAGCTGATGAATTATCTAAATCGAGTAAACAAATTTTCCTAATCTTTCTGTTCAAGCGCCATCTAC”, the binding signal was 1.18 RPM ratio (pull-down/input).
In the case of “GATGATTGTTCTCCCAGCTGATGAATTACGTCGCTCGAGTAAACAAATTTTCCTAATCTTTCTGTTCAAGCGCCATCTAC”, the binding signal is reported as 1.02 RPM ratio (pull-down/input).
With “GATGATTGTTCTCCCAGCTGATGAATTGCAATCATCGAGTAAACAAATTTTCCTAATCTTTCTGTTCAAGCGCCATCTAC” the binding signal was 1.48 RPM ratio (pull-down/input).
“GATGATTGTTCTCCCAGCTGATGAATTTCGGTTCTCGAGTAAACAAATTTTCCTAATCTTTCTGTTCAAGCGCCATCTAC” was tested, and the binding signal was 0.825 RPM ratio (pull-down/input).
In the case of “GATGATTGTTCTCCCAGCTGATGAATTCTGCCTGTCGAGTAAACAAATTTTCCTAATCTTTCTGTTCAAGCGCCATCTAC”, the binding signal is reported as 0.791 RPM ratio (pull-down/input).
With “GATGATTGTTCTCCCAGCTGATGAATTCTATTCATCGAGTAAACAAATTTTCCTAATCTTTCTGTTCAAGCGCCATCTAC” the binding signal was 0.915 RPM ratio (pull-down/input).
“GATGATTGTTCTCCCAGCTGATGAATTACACTCGTCGAGTAAACAAATTTTCCTAATCTTTCTGTTCAAGCGCCATCTAC” was tested, and the binding signal was 1.15 RPM ratio (pull-down/input).
For “GATGATTGTTCTCCCAGCTGATGAATTCTAATAGTCGAGTAAACAAATTTTCCTAATCTTTCTGTTCAAGCGCCATCTAC”, the binding signal was 0.905 RPM ratio (pull-down/input).
“GATGATTGTTCTCCCAGCTGATGAATTTGGTTGTTCGAGTAAACAAATTTTCCTAATCTTTCTGTTCAAGCGCCATCTAC” was tested, and the binding signal was 1.29 RPM ratio (pull-down/input).
